This passage reports inhibition results from PubChem BioAssay AID2012 (Sanford-Burnham Center for Chemical Genomics, 2009).

This test concerns the target Eukaryotic translation initiation factor 4H (Homo sapiens) (UniProt Q15056). The experiment in a line: human eIF4H binding inhibitors, primary screen, translation initiation inhibitor project, biochemical, uHTS, fluorescence polarization (AID 2012).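 Further: calls also rest on retests at 20 µM and on dose response follow-up.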 The following applies: eIF4H fluorescence polarization binding assay, stronger effect = higher value. (In general: Polarisation of emitted light reports the rotation of a fluorescent probe.)

Out of some 290,000 compounds screened, about 2,700 (0.93%) were called active. How the calls were made is not given here. Only a selection was taken, and actives are over-represented in it overall.

For orientation: inhibition means the drop in the measured response relative to a control, in per cent. `O=C(NCCN1CCOCC1)c1ccc(/C=C2\Sc3ccccc3N(Cc3ccc(F)cc3)C2=O)cc1`: the inhibition (at 35 µM) was -7.3% (inactive).
For `CCOc1ccccc1NC(=O)CCc1nnc2ccc(NCc3ccco3)nn12`, for the setting “at 35 µM”, the inhibition is 13.1% (inactive).
For `CCOc1ccc(-c2n[nH]c(=S)n2/N=C/c2cc3c(cc2[N+](=O)[O-])OCO3)cc1`, the inhibition (at 35 µM) is 86.2% (active) and the inhibition (confirmation average, at 20 µM) was 80.4%.
With `O=C(CC1CCCCC1)NCc1ccco1`, under “at 35 µM”, the inhibition is -6.2% (inactive).
Consider `O=C(NC1CCCC1)C(=O)c1c[nH]c2ccccc12`, for which, under “at 35 µM”, the inhibition is -6.1% (inactive).
Same read-out and setting: the value for `CCCSc1nc(NCc2ccco2)c2c3c(sc2n1)COC(C)(CC)C3` (stereo unspecified) was 4.7% (inactive); that for `O=C(c1cccs1)N(C(=O)c1cccs1)c1ccccn1` was -8.6% (inactive).
With `Cc1cc(/C=C2\SC(=O)N(C)C2=O)c(C)n1-c1cccc(C(=O)O)c1`, for the setting “at 35 µM”, the inhibition was 89.5% (active).
On the same count and under the same terms, the value for `C/C(=N\NC(=O)CC(C)C)c1c(C(F)(F)F)[nH]n(-c2nc3ccccc3s2)c1=O` was -5.6% (inactive).
Same read-out and setting: the result for `Cc1cc2oc(=O)cc(CN(C)Cc3ccc(OC(F)F)cc3)c2cc1Cl` reads -2.2% (inactive); that for `CN1CCc2nc(SC(C(=O)O)c3ccccc3)c(C#N)c(-c3cccs3)c2C1` (stereo unspecified), 76.7% (active); that for `Cn1c(=O)c2ccccc2n(CC(=O)Nc2ccc3c(c2)OCCO3)c1=O`, -5.6% (inactive).
On the same count and under the same terms, the result for `Cc1cc([N+](=O)[O-])ccc1NC(=O)C1CCCO1` (stereo unspecified) reads -1.7% (inactive); that for `Cc1c(-c2cccc(Cl)c2)nc2ccccc2c1C(=O)OCC(=O)N(C)C1CCS(=O)(=O)C1` (stereo unspecified), -7% (inactive); that for `CN(Cc1ccccc1)C(=O)c1ccc(NC2=NC3CS(=O)(=O)CC3S2)cc1` (stereo unspecified), -7.2% (inactive).
With `COc1ccc(-c2c(-c3ccc(OC)cc3O)nc(C)nc2C(F)(F)F)cc1`, the inhibition (at 35 µM) was -5.5% (inactive).
As for `Cc1c(-c2ccccc2)cn2c1-c1ccc(C)n1CC2`, the inhibition (at 35 µM) was 90.6% (active).
The same measure, in the same setting: the value for `Cc1[nH]n(C(N)=S)c(=O)c1N=Nc1ccc(Cl)cc1Cl` was 13.7% (inactive); that for `CCC1C(=O)NCCN1C(=O)c1ccc2nc(Cc3ccc(OC)cc3)oc2c1` (stereo unspecified) was -1.1% (inactive).
Same read-out and setting: the value for `Fc1cc(F)c2nc(N3CCOCC3)sc2c1` was -7.8% (inactive); that for `C=CCOc1ccc(C(=O)Nc2ccccc2C(=O)N2CCCC2)cc1` was 0.5% (inactive); that for `Cc1ccccc1C(=O)NC(=S)NC1CC1` was -17.7% (inactive).
On the same count and under the same terms, the result for `CCn1cc(C(=O)NCCC(=O)NCCO)c(=O)c2cc3c(cc21)OCO3` reads 13.7% (inactive).
For `Cc1ccc(Nc2nc(C)cc(C)c2C(N)=O)cc1`, the inhibition (at 35 µM) was 5.6% (inactive).
As for `Cc1cc(C)n(Cc2cnc(N3CCOCC3)s2)n1`, the inhibition is -7.9% (active) (at 35 µM) and 107% (confirmation average, at 20 µM).
As to `Cc1c(-c2ccccc2)nc(N)c(C#N)c1-c1cccs1`, for the setting “at 35 µM”, the inhibition is 7.1% (inactive).
On the same count and under the same terms, the result for `COc1cc2c(cc1OC)CN(C(=O)c1cc(S(=O)(=O)N3CCCCC3)ccc1Cl)CC2` reads -13.7% (inactive).
`COc1ccc(Cl)cc1CSc1ncn[nH]1`: under “at 35 µM”, the inhibition was -9.7% (inactive).
Same read-out and setting: the result for `NS(=O)(=O)c1ccc(NC(=O)COC(=O)c2cc3ccccc3oc2=O)cc1` reads -1.4% (inactive); that for `CCN(C(=O)C1CCCN(c2nc(-c3ccc(OC)cc3)no2)C1)c1ccc(OC)cc1` (stereo unspecified), -11.8% (inactive).
For the compound `CCCC(=O)C1CCN(Cc2ccccc2)CC1`, the inhibition (at 35 µM) was 7.7% (active) and the inhibition (confirmation average, at 20 µM) amounted to 89.5%.
Consider `COc1ccc(C(=O)/C=C/c2ccc(-c3ccccc3)cc2)cc1CSCC(=O)O`, for which the inhibition (at 35 µM) is 82.3% (inactive) and the inhibition (confirmation average, at 20 µM) was 47.3%.
In the case of `O=C(OCc1cc(Cl)ccc1OC(F)F)c1cccnc1`, the inhibition (at 35 µM) was 54.6% (active) and the inhibition (confirmation average, at 20 µM) stood at 83.8%.
Take `CCOC(=O)/C=c1\s/c(=C\c2ccccc2OC)c(=O)n1CC(=O)N1CCOCC1`: under “at 35 µM”, the inhibition is 5.6% (inactive).
Same read-out and setting: the result for `CCC(CC)C(=O)N1CCN(c2cccc(C)c2C)CC1` reads -9.8% (inactive); that for `O=C(O)c1cccc(N2C(=O)Nc3ccccc3N2O)c1`, 1% (inactive).
On to `CCOc1ccc(NC(=O)c2cccc3c2C(=O)N(CC2CCCO2)C3)cc1` (stereo unspecified), for which the inhibition (at 35 µM) was 3% (inactive).
On the same count and under the same terms, the value for `CC(=O)Nc1ccc(/C=N/Nc2ccc(C(=O)c3c(C)cc4ccccn34)cc2[N+](=O)[O-])cc1` was 8.5% (inactive).
Turning to `CC(=O)NCCNC(=O)c1cc(-c2cccc3ccccc23)nc2ccccc12`, the inhibition (at 35 µM) was 0.8% (inactive).
In the case of `CCN1CCN(CCNC(=O)c2ccc(/C=C3/Sc4ccccc4N(Cc4cccc(C)c4)C3=O)cc2)CC1`, the inhibition is, setting by setting: (at 35 µM) -0.9% (active); (confirmation average, at 20 µM) 95.1%.
For `Cc1ccc(OCC(=O)c2cc(C)n(Cc3ccco3)c2C)c([N+](=O)[O-])n1`, the inhibition reads like this: (at 35 µM) 101% (active); (confirmation average, at 20 µM) 86.9%.
For the compound `Cn1cc(/C=C/c2nc3ccccc3c(=O)n2-c2cccc([N+](=O)[O-])c2)c2ccccc21`, where the note is “at 35 µM”, the inhibition was -2.7% (inactive).
Take `Cc1cccnc1NC(=O)Cn1c(=O)oc2ccccc21`: where the note is “at 35 µM”, the inhibition is 4.8% (inactive).
The same measure, in the same setting: the result for `Cc1ccc(-c2n[nH]c(=S)n2/N=C/c2cc3c(cc2[N+](=O)[O-])OCO3)cc1` reads 29.5% (inactive).
The same measure, in the same setting: the result for `CCOc1ccc(S(=O)(=O)Nc2ccc(OC)nc2)cc1` reads -8.8% (inactive); that for `Clc1c(OCCCn2ccnc2)ccc2ccccc12`, 1.6% (inactive).
For the compound `COc1ccc(C(=S)Nc2ccccc2)cc1`, the inhibition (at 35 µM) is -0.5% (inactive).
On to `Cc1cc(/C=C2/C(=N)N3C(=NC2=O)SN=C3S(C)(=O)=O)c(C)n1-c1ccccc1`, for which the inhibition is, setting by setting: (at 35 µM) 93.3% (inactive); (confirmation average, at 20 µM) -7.9%.
